Bioassay records (PubChem)
Hck-Nef inh = human Hck-Nef kinase inhibition. P08631. Recombinant Hck-YEEI plus Nef, Z-Lyte FRET kinase assay. inhibition, % at 20 µM. 0.68% of 220,000 active. AID 463187;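 active means Hck-Nef kinase inhibition above about 50%, limit read from the data; inactive means inhibition below that limit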;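 further: 0% = DMSO with Hck plus Nef and 100% = Hck alone without Nef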
Pf gametocyte = kills late stage P. falciparum gametocytes. P. falciparum stage V gametocytes, ATP luminescence, 24 h. inhibition, % at 10.9 µM. 0.065% of 150,000 active;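 active means inhibition above the mean plus 3 SD of compounds within the control limits, set per campaign, cut at about 38% in these data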;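 further: 0% = DMSO wells and 100% = medium only without gametocytes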
Mcl1-Noxa inh = Mcl-1/Noxa interaction inhibition; Q07820; TR-FRET Mcl-1/Noxa peptide binding, 2 h; inhibition, % at 21.7 µM; 1.5% of 220,000 active; AID 1022;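 active means compounds that cut the protein-peptide binding signal by more than 50% relative to plate controls in a single-dose test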;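 further: His-tagged Mcl-1 with rhodamine Noxa BH3 peptide and terbium anti-His antibody; 0% = Mcl-1 plus Noxa peptide wells and 100% = peptide-only wells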
Target sequence (Q07820 whole entry, looked up): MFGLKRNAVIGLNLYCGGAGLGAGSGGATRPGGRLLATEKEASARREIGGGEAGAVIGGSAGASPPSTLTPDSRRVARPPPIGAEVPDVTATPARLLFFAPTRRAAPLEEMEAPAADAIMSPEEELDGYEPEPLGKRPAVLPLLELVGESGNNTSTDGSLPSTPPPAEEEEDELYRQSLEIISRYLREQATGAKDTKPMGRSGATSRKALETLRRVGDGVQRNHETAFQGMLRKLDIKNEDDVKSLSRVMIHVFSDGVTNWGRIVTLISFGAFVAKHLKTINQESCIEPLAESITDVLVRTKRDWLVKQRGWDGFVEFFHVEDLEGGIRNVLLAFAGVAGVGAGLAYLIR
Bim-Mcl-1 = human Bim-Mcl-1 interaction inhibition; AID 1009; inhibition, % at 10 µM; Bead-based flow cytometry, Bim peptide-Mcl-1 binding; 0.1% of 190,000 active; in the data active means inhibition above about 40%;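 further: 0% = no compound tracer wells and 100% = peptide blocker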
Mcl1 Bid PPI = Mcl-1/Bid interaction inhibition. Q07820. TR-FRET Mcl-1/Bid-Dy647 peptide binding, 1536-well. inhibition, % at 21.7 µM. 0.97% of 220,000 active. AID 1021;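 active means compounds that cut the binding signal by more than half at the single screening dose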;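 further: His-tagged Mcl-1 with europium anti-His antibody binding Bid BH3 peptide; 0% = Mcl-1 plus peptide wells and 100% = peptide-only wells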
14-3-3 Bad inh = disrupts binding of bovine 14-3-3 zeta to phospho-Bad peptide; P63103; TR-FRET 14-3-3zeta/Dy647-pBad peptide displacement, 1 h; inhibition, % at 21.7 µM; 0.71% of 220,000 active;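 active means inhibition above about 70%, limit read from the data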;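 further: 0% = full 14-3-3 plus peptide FRET controls and 100% = background without 14-3-3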
Target sequence (P63103 whole entry, looked up): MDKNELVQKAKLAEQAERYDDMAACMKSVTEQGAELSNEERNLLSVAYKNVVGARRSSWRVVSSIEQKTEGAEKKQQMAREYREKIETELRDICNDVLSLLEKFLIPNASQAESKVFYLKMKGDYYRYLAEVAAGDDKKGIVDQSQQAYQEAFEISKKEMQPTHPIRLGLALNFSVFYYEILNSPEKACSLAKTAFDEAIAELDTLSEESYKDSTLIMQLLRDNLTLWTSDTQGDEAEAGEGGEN
An asterisk follows results filed as active; i = inactive; x = not tested or not shown; [ ] = remark or other dose. A selection: hits, their analogues and other compounds. The true share with any hit is near 2.9%.

SMILES	Hck-Nef inh	Pf gametocyte	Mcl1-Noxa inh	Bim-Mcl-1	Mcl1 Bid PPI	14-3-3 Bad inh
Cc1cccc(N2CCN(c3ccc(NC(=O)/C=C(/C(=O)O)c4ccccc4)cc3)CC2)c1	0.4	-0.2	52.3*	-2.0	-10.0	18.6
CCCNS(=O)(=O)c1ccc2c(c1)n(C)c(=O)n2C	17.8	-32.8	1.0	3.0	-53.1	83.8*
COc1ccc(-n2c(N)c(C(=O)NCC3CCCO3)c3nc4ccccc4nc32)c(OC)c1 (centres undefined)	75.2*	x	14.0	5.0	-3.9	-4.0
COc1cccc(-n2c(C)cc(/C=C3/C(=N)N4C(=NC3=O)SN=C4S(C)(=O)=O)c2C)c1	42.5	4.8	32.5	2.0	-16.9	-19.2
Cc1ccc(/C=C2\SC(=S)N(C(Cc3ccccc3)C(=O)O)C2=O)cc1 (centres undefined)	12.1	x	23.2	0.0	19.9	-13.2
CCC(C)NCCCOc1c(C)cc(C)cc1Br (centres undefined)	0.5	x	118.9*	0.0	26.0	4.5
CCN(CC)Cc1c(O)ccc2c(-c3ccccc3)cc(=O)oc12	3.6	14.2	7.7	-1.0	-25.5	5.8
O=c1c2ccccc2nc2n1CCCCC2	0.6	x	9.6	-1.0	-33.7	-6.0
O=CN1CC(=O)N(c2ccccc2)c2c([nH]c3ccccc23)C1	0.4	12.5	-9.2	0.0	-38.6	-8.6
CCOc1ccc(NC(=O)c2nn(C)c(C(=O)Nc3ccc(OCC)cc3)c2[N+](=O)[O-])cc1	x	15.7	x	x	x	x
O=C(O)Cc1sc(N/N=C\c2ccccc2)nc1-c1ccccc1	12.4	-1.1	61.9*	-3.0	-35.3	-10.7
CC(=O)Nc1ccc(S(=O)(=O)Nc2nc3ccccc3nc2Nc2ccc(N)cc2)cc1	15.1	-16.6	58.0*	x	-144.7	0.4
CN1CCN(c2cc3c(c4c2[nH]c2ccccc24)C(=O)CC(C)(C)C3)CC1	11.4	x	54.3*	1.0	-13.2	4.0
Cc1ccc2nc(SC(C)C(=O)NC3CCCc4ccccc43)[nH]c2c1 (centres undefined)	3.1	-15.2	10.6	-4.0	84.0*	-5.2
COc1cc(/C=C2/SC(=S)N(CC3CCCO3)C2=O)ccc1O (centres undefined)	-0.6	-13.8	13.1	-1.0	72.2*	-14.1
COCCNc1cc(C)nc2c3c(C)cc(C)nc3nn12	57.1*	-16.4	12.2	-4.0	2.7	3.2
CC(=O)Nc1ccc2cc3ccc(NC(C)=O)cc3nc2c1	-31.0	x	58.5*	x	0.6	6.0
Cc1ccc(S(=O)(=O)Nc2ccc(O)c(Sc3ncn[nH]3)c2)cc1	18.0	x	23.2	-1.0	-29.2	-10.6
Oc1c(Br)cc(Cl)cc1C=Nc1ccc(N2CCOCC2)cc1	10.5	x	21.8	31.0	-60.5	15.8
CCc1nnc(NC(=O)CSc2nc(-c3ccc(F)cc3)cc(-c3ccccc3)c2C#N)s1	7.1	8.2	-14.3	-14.0	60.0*	20.0
O=C(O)CCN1C(=O)/C(=C\c2ccc(-c3nc4ccccc4s3)o2)SC1=S	1.7	x	102.2*	25.0	95.0*	17.2
COc1ccc(-c2ccc(C#N)c(SCC(=O)Nc3sc4c(c3C#N)CCC4)n2)cc1OC	-0.7	x	16.2	18.0	72.8*	91.6*[fluorescence artefact?]
O=C(COc1ccc(S(=O)(=O)NC2CCCCC2)cc1)NC1CCCCC1	5.1	3.1	-0.9	-2.0	-3.4	0.3
CC(C)CNc1nc(Oc2ccc(=O)[nH]n2)nc(N(C)C)n1	5.1	x	-7.5	-3.0	-29.3	91.2*
COC(=O)CCC(=O)OC1(C)C(=O)C=C2C=C3CCCN3C=C2C1=O (centres undefined)	19.1	1.6	53.6*	x	-47.6	-2.1
SMILES	Hck-Nef inh	Pf gametocyte	Mcl1-Noxa inh	Bim-Mcl-1	Mcl1 Bid PPI	14-3-3 Bad inh
CC(C)c1ccccc1NC(=S)N1CCN(Cc2ccc3c(c2)OCO3)CC1	12.1	x	1.9	-1.0	-46.1	-9.7
Cc1cc(-c2n[nH]c(=S)n2/N=C/c2ccc(Br)s2)n[nH]1	-0.2	10.2	26.4	-11.0	-99.4	-5.5
CC(C)C1NC(C(=O)O)Cc2c1[nH]c1ccccc21 (centres undefined)	x	-8.4	x	x	x	x
CCN1CCC(=NNC(=O)CC23CC4CC(CC(C4)C2)C3)CC1	-1.5	-17.8	1.6	-5.0	11.3	10.9
NC(=O)COC(=O)c1cc([N+](=O)[O-])ccc1NCCO	7.3	5.0	-4.6	x	-15.4	0.3
CCOC(=O)c1c(-c2ccc(-c3ccccc3)cc2)csc1NC(=O)C1C2CCC(O2)C1C(=O)O (centres undefined)	1.6	-21.3	56.4*	-6.0	24.8	9.9
O=C(CCCN1CCC(NC(=O)c2ccccc2)CC1)c1ccc(Cl)cc1	x	-11.5	x	x	x	x
COCc1cc(=O)n2[nH]c(-c3cccs3)cc2n1	-4.6	-7.2	20.9	x	-13.3	4.7
COc1cc(SC)ccc1C(=O)N1CCN(c2ccccc2)CC1	17.3	5.9	82.3*	0.0	-43.7	-0.3
O=C(CN1C(=O)S/C(=C/c2cccnc2)C1=O)N1CCOCC1	0.4	-12.9	31.2	-1.0	-2.5	-3.7
C[C@@H](NC(=O)c1ncn(C)c1C(=O)N[C@H](C)c1ccccc1)c1ccccc1	x	-14.5	x	x	x	x
O=C(O)Cn1c(SC2CCCCC2)nc2ccccc21	0.8	x	12.3	-3.0	-3.2	7.5
CC(=O)Nc1c(OC(C)=O)ccc2c(C)cc(=O)oc12	38.0	x	x	0.0	x	x
NNC(=O)CSc1ncc(-c2ccccc2)[nH]1	-2.8	-1.5	-2.2	-4.0	-17.4	1.7
O=C(NNc1c2ccccc2nc2ccccc12)c1cccc(O)c1	1.2	2.3	45.6	-10.0	-39.0	-17.1
CCCCN(CCCC)CCn1cnc2c([nH]c3ccc(OC)cc32)c1=O	26.0	x	55.2*	3.0	-29.7	3.8
CCCCNC(C(=O)Nc1ccc([N+](=O)[O-])cc1Br)c1ccccc1 (centres undefined)	2.5	-8.3	36.8	-2.0	20.8	71.1*
O=C(OCCCN=C1NS(=O)(=O)c2ccccc21)c1ccc(F)cc1	0.0	x	16.1	0.0	0.8	-10.9
C=CCc1ccccc1OCC(O)CN1CCN(c2ccc(C)cc2)CC1 (centres undefined)	0.2	7.0	19.1	-1.0	-13.3	72.3*
COc1cccc(NC2=NCC(=O)N2Cc2cccs2)c1	0.6	4.4	14.8	-3.0	17.0	71.2*
COC(=O)c1ccc(CN2CCN(Cc3ccc(F)cc3)C(CCO)C2)cc1 (centres undefined)	3.7	-9.5	-2.3	-1.0	-41.3	2.5
CCOC(=O)c1nnn2c1nc(SCC(C)=O)c1ccccc12	12.6	3.8	3.6	x	-13.8	-4.7
COC(=O)C1=CNC=C(C(=O)OC)C1c1ccccc1Cl	65.8*	x	13.2	0.0	-34.3	-1.8
CCOC(=O)c1cc2c(=O)n3ccccc3nc2n(Cc2ccco2)c1=NC(=O)c1ccc(OC)cc1	25.2	-5.7	2.6	0.0	-36.0	-16.6
COc1ccc(NC(=O)CN(C)CC(=O)Nc2ccc(Cl)cc2[N+](=O)[O-])cc1	25.8	1.5	30.4	-2.0	0.9	-1.5
O=C(c1cccnc1)N1CCN(Cc2ccc3c(c2)OCO3)CC1	0.9	x	10.6	-2.0	61.0*	75.7*
Cc1c2c(n3c(nc4ccccc43)c1C#N)N(CCN1CCOCC1)CC2	75.5*	21.3	1.6	-1.0	-30.7	-11.0
Cc1noc(NS(=O)(=O)c2ccc(NC(=O)c3ccc(N4C(=O)c5ccccc5C4=O)cc3)cc2)c1C	39.2	-17.8	-0.5	0.0	-27.4	-5.3
